{"source": "PubChem BioAssay AID1117282", "about": "(The Scripps Research Institute Molecular Screening Center, 2014)", "note": "The other results are listed elsewhere or left out. Values without a mark were called inactive. Activity calls are given as the source filed them.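 Rule for the calls: active = mean inhibition across replicates above a set limit taken from the earlier primary screen (cut at about 11% in these data); inactive = the rest.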", "data": [{"molecular_target": "RNA-editing ligase 1, mitochondrial (Trypanosoma brucei brucei) (UniProt P86926)", "sequence (P86926 whole entry, looked up)": "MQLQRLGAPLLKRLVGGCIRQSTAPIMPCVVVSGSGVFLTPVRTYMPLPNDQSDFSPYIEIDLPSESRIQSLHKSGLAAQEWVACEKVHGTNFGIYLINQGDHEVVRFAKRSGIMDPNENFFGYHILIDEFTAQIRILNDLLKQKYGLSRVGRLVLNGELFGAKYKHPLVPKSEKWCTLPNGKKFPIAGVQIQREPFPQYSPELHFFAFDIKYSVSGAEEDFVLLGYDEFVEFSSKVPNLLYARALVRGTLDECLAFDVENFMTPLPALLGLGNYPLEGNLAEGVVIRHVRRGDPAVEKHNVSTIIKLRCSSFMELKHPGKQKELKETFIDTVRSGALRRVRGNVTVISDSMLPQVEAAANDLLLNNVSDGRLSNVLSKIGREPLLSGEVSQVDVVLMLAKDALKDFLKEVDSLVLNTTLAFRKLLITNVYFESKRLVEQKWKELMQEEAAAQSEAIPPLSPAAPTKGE", "assay": "T. brucei editing ligase REL1 blockade – biochemical, FRET fluorescence, triplicate, confirmation (AID 1117282);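 note: 0% = REL1 with substrate and DMSO and 100% = REL1 plus control inhibitor NSC42067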", "conditions": "TbREL1 RNA ligation, at 9.66 µM, stronger effect = higher value", "values": [{"compound": "O=C(Nc1nc(-c2ccco2)c(-c2ccco2)s1)c1ccco1", "inhibition": "6.13%"}, {"compound": "CC1(C)CC(N2CCN(C(c3ccccc3)c3ccccc3)CC2)=CC(=[N+]2CCCCC2)C1", "inhibition": "16.7% (active)"}, {"compound": "CCCCCn1c(=O)[nH]c2cc(C(=O)NCCCN3CCCCC3C)ccc2c1=O", "note": "(stereo not given)", "inhibition": "7.94%"}, {"compound": "COc1c(O)cc2oc(-c3ccc(O)c(O)c3)cc(=O)c2c1O", "inhibition": "12.7% (active)"}, {"compound": "CNc1nc(Nc2ccc(C)c(Cl)c2)nc(N)c1[N+](=O)[O-]", "inhibition": "9.65%"}, {"compound": "COc1cc(/C=C/C(=O)n2cnc3ccccc32)cc(OC)c1OC", "inhibition": "2.66%"}, {"compound": "O=C(Nc1cccc(F)c1)NC1CCCCCCC1", "inhibition": "4.12%"}, {"compound": "CN1CCN(/N=C2/C(=O)Nc3ccc([N+](=O)[O-])cc32)CC1", "inhibition": "3.63%"}, {"compound": "CC(C)Cn1c(N)c(C(=O)NCc2cccs2)c2nc3ccccc3nc21", "inhibition": "6.35%"}, {"compound": "Cc1nnsc1C(=O)Nc1cccc(Cl)c1C", "inhibition": "2.09%"}, {"compound": "O=C(NCc1ccccc1)[C@@H]1CSC2c3ccccc3C(=O)N21", "note": "(stereo not given in full)", "inhibition": "3.84%"}, {"compound": "COc1ccc(C(C(=O)Nc2c(C)cccc2C)N2CCN(c3ccc(C)cc3)CC2)cc1", "note": "(stereo not given)", "inhibition": "-1.79%"}, {"compound": "COc1cc(NC(=O)CCS(=O)(=O)c2ccc3c(c2)oc(=O)n3C)cc(OC)c1", "inhibition": "2.33%"}, {"compound": "COC(=O)C1=C(C)N(Cc2cccc(C(F)(F)F)c2)C(=NCc2cccc(C(F)(F)F)c2)NC1c1ccccc1C(F)(F)F", "note": "(stereo not given)", "inhibition": "19.9% (active)"}, {"compound": "CC[C@@H](C)[C@@H]1CN([C@@H](C)CN2CCC[C@H]2CN2C(N)=NC[C@H]2C(C)C)C(=N)N1CCc1ccc(Cl)c(Cl)c1", "inhibition": "13.3% (active)"}]}]}
